Bioassay records (PubChem)
Rows were chosen to be rich in hits. Some 21% of all compounds tested hit in one or more screens of this group.
CHX counter – Cycloheximide Counterscreen for Small Molecule Inhibitors of Shiga Toxin | cell reporter, cycloheximide protein synthesis inhibition counterscreen | AID 2314, 2010 | 12% of 300,000 active | max response, %; in the data active means max response mostly above about 13%, no sharp cut-off; inactive means mostly below about 14%; further: read at 38.3 µM for the half of the compounds with a filed dose; 0% is about no effect
Pf growth 48h – Primary qHTS for delayed death inhibitors of the malarial parasite plastid, 48 hour incubation | P. falciparum luciferase growth in erythrocytes, 48 h | 5.9% of 310,000 active | AID 504832, 2011 | Potency, µM (doses to about 28.7 µM), inactives show top-dose activity change, negative = inhibition, hits mostly inhibitors; further: potency means the concentration at half of the fitted maximal effect; on the % scale 0 is the no-effect control and ±100 the full control effect
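Erythrocytes infected with P. falciparum carrying an integrated firefly luciferase reporter (2% hematocrit, 0.1% parasitemia final) were exposed to compounds in RPMI 1640 with 0.5% Albumax at 37 C, 5% CO2. Growth inhibition was scored as reduced luminescence.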
Giardia FBPA inh – qHTS Assay for Inhibitors of Fructose-1,6-bisphosphate Aldolase from Giardia Lamblia; Potency, µM (doses to about 59.6 µM), for the others: top-dose activity, negative = inhibition, most hits filed as inhibitors; AID 2451, 2010; 0.71% of 290,000 active; purified Giardia FBPA; further: potency means the concentration at half of the fitted maximal effect; on the % scale 0 is the no-effect control and ±100 the full control effect; nearly all actives have a fitted effect of over 55% in size
Target sequence (A8B2U2 whole entry, looked up): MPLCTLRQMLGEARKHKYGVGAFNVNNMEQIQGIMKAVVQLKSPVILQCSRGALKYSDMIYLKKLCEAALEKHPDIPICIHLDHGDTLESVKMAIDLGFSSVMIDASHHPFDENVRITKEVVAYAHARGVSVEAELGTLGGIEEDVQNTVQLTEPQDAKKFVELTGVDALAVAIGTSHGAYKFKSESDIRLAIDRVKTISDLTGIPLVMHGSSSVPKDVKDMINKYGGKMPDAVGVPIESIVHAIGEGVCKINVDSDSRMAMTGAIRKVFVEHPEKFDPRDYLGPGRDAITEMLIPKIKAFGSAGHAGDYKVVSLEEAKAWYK
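40 nM FBPA preincubated 10 min at RT with compound (up to 57.5 uM final), then substrate plus GAPDH/TPI/NAD/arsenate coupling and diaphorase/resazurin added. Fluorescence read after 20 min at RT, 525/598 nm.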
Shiga toxin inh – A qHTS for Small Molecule Inhibitors of Shiga Toxin. 9.2% of 290,000 active. AID 2315, 2010. inhibition, % at 38.7 µM. Vero cells, Shiga toxin protein synthesis inhibition reporter; in the data active means inhibition mostly above about 28%, no sharp cut-off; inactive means mostly below about 43%; further: 0% is about no effect
Pf growth 96h – Primary qHTS for delayed death inhibitors of the malarial parasite plastid, 96 hour incubation | 6.9% of 320,000 active | Potency, µM (series often up to 28.7 µM), without a hit: top-dose activity change, negative = inhibition, actives largely listed as inhibitors | P. falciparum luciferase reporter growth, 96 h; further: potency means the concentration at half of the fitted maximal effect; on the % scale 0 is the no-effect control and ±100 the full control effect
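Luminescence readout: decreased luciferase signal marks inhibited growth of reporter-expressing P. falciparum in infected red cells (2% hematocrit, 0.05% parasitemia final), exposed to compound two generations (96 h, 37 C, 5% CO2).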
NS1 function inh – qHTS Assay for Inhibitors of Influenza NS1 Protein Function; Potency, µM (top dose mostly 46.1 µM), for the others: at the top dose activity, positive = more growth; 0.4% of 270,000 active; AID 2326, 2010; calls by dose curve; further: potency means the concentration at half of the fitted maximal effect; actives are rising curves; nearly all actives have a fitted effect of over 50% in size
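Recovery from NS1-induced slow growth read by OD600 in budding yeast switched to galactose assay medium (pH 6.0, -URA) at 1:100 dilution. Compound 23 nl per well; the matching strain lacking NS1 serves as control.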
The depositor's hits bear a star; ? = inconclusive; . = not tested or not shown. Unless noted, the call rests on the fitted dose curve; in most records, active means well fitted curve in the direction sought with a large enough effect; inconclusive means small, poorly fitted or top-dose-only effect, or another doubt; inactive means no such curve, though single readings can be large; an effect the other way counts as inactive or inconclusive.

SMILES	CHX counter	Pf growth 48h	Giardia FBPA inh	Shiga toxin inh	Pf growth 96h	NS1 function inh
COc1ccccc1-c1nccc(NC2CCNCC2)n1	.	.	4.4%	.	.	.
COc1cc([N+](=O)[O-])ccc1NC(=O)NNC(=O)c1sccc1C	26.1*	40.2%	12.4%	34.7*	6.5%	8.1%
CCc1nnc(NC(=O)c2ccc(-c3ccccc3F)o2)s1	22.1*	18.6%	-2.9%	28.3	?	.
C=CCCCCCCCCCBr	-6.0	.	-0.9%	6.1	.	.
CSc1cccc(NC(=O)CN(C2CCCCC2)S(C)(=O)=O)c1	-1.8	-1.0%	-4.8%	-6.6	.	-30.7%
O=Cc1ccccc1-n1cccn1	30.8*	21.3%	0.4%	-9.4	16.7%	.
CCCCNC(=S)N/N=C/c1ccccc1F	15.9*	47.7%	1.1%	19.3	0.0%	-4.9%
CC(C)NS(=O)(=O)c1ccc(NC(=S)NC(=O)c2cccc([N+](=O)[O-])c2)cc1	-2.2	19.4%	?	6.5	13.1µM*	5.2%
O=C(c1cc2c(s1)-c1ccccc1OC2)N1CCN(c2ccccn2)CC1	-5.2	.	0.2%	-23.1	-18.4%	-70.2%
COc1cccc(/C(=N/O)C2CC2c2ccc(Cl)cc2)c1 (stereo not given)	1.4	?	-1.5%	16.2	48.5%	.
CCOCCCNC(=S)N1CCC(C(=O)c2ccc3c(c2)OCCO3)CC1	6.2	?	-1.0%	-1.3	5.7%	-3.7%
CCC(C)(C)NC(=O)c1ccc(S(=O)(=O)N(C)c2ccccc2OC)cc1	-2.8	-24.8%	1.8%	-8.1	-8.2%	-2.2%
COc1ccc(C(=O)Nc2ccc3c(c2)nc(CCNC(C)=O)n3C)cc1	22.9	.	1.9%	31.9	124.1%	-10.1%
CCOC(=O)CNC(=O)c1ccc(Cl)s1	4.4	0.0%	17.3%	23.9	?	2.0%
Cc1ccc(OCC(=O)N/N=C\c2ccc(-c3cccc(C(=O)O)c3)o2)c(C)c1	74.1*	51.3%	?	177.3*	-19.2%	-3.4%
CCN(CC)CCn1c2c(c(SCC(=O)Nc3cc(OC)cc(OC)c3)nc1=O)CCC2	.	49.2%	.	.	?	.
O=C(NCc1ccccc1)C1COc2ccccc2O1 (stereo not given)	19.5*	121.5%	-8.0%	59.2*	33.7%	1.0%
O=c1ccc(-c2ccc(S(=O)(=O)Nc3ccc(F)cc3)o2)n[nH]1	0.4	17.2%	1.7%	10.7	-9.1%	-3.6%
COc1cc(CNC(C)(C)CO)cc(Br)c1OCc1ccc(Cl)cc1Cl	-4.6	11.7µM*	3.3%	-3.1	13.1µM*	-17.8%
COc1cc(C(c2c(C)[nH][nH]c2=O)c2c(C)[nH][nH]c2=O)ccc1OC(=O)c1cccc([N+](=O)[O-])c1	-1.2	-8.2%	0.3%	-11.6	?	?
Cc1ccc(/C=C/c2nc3ccccc3c(=O)[nH]2)cc1	54.4*	-13.4%	0.5%	71.1*	16.7%	-4.9%
N#CC(C#N)=Cc1ccc(N2CCOCC2)cc1	-1.4	-10.9%	-6.8%	-6.7	5.7%	-38.8%
CC(=O)c1ccc(NC(=S)NCCc2cccc(Cl)c2)cc1	27.0*	?	-5.7%	77.7*	16.8%	-8.3%
Cc1cc(NC(=O)c2ccc3[nH]c(C)c(C)c3c2)ccn1	33.9	2.62µM*	-0.5%	51.7*	2.62µM*	4.7%
O=C(N/N=C/c1ccc(O)c([N+](=O)[O-])c1)c1ccncc1	0.6	18.7%	-12.1%	-11.3	1.9%	4.9%
SMILES	CHX counter	Pf growth 48h	Giardia FBPA inh	Shiga toxin inh	Pf growth 96h	NS1 function inh
O=C(CCn1nnnc1CN1CCOCC1)N1CCC(c2ccccc2F)C1 (stereo not given)	11.5	-9.2%	1.1%	11.2	39.9%	1.6%
CCC(=O)Nc1cccc(C(=O)/C=C/c2ccc(F)cc2)c1	17.1*	?	-7.2%	25.8	?	-61.7%
Cc1cc2c(s1)c1cnn(Cc3ccc(S(C)(=O)=O)cc3)c(=O)c1n2C	10.3	.	.	6.1	.	.
Cc1cccc(NS(=O)(=O)c2csc(C(N)=O)c2)c1C	-1.7	?	3.8%	-8.8	7.2%	-0.9%
COc1ccc(Cl)cc1C(=O)C1CCCN(Cc2cnc(N3CCOCC3)s2)C1 (stereo not given)	0.2	?	-6.6%	-22.7	10.4µM*	-1.8%
CCCN(CCC)S(=O)(=O)c1ccc(NC(=O)c2cc(C(=O)OC)cc([N+](=O)[O-])c2)cc1	-2.8	?	-0.3%	-11.3	1.85µM*	3.0%
Cc1ccc(CN2CCN(Cc3cn[nH]c3C3CCCCC3)CC2CCO)cc1 (stereo not given)	-3.6	-8.8%	6.3%	-10.0	?	-0.9%
COc1cccc(C2c3[nH]c4ccccc4c3C[C@H]3C(=O)N(CCCO)CC(=O)N23)c1OC (stereo not given in full)	-0.3	?	6.4%	13.3	?	-6.6%
COC(=O)[C@@]1(Cc2ccc(F)cc2)[C@H]2c3cc(C(=O)N4CCCC4)n(CCc4c[nH]c5cc(F)ccc45)c3C[C@H]2CN1C(=O)c1ccccc1	.	.	-9.5%	.	.	.
CCCCCCCCC[n+]1cccc2c3ccccc3ccc21	-2.5	0.165µM*	4.2%	-15.2	35.3%	-279.6%
S=C(NCc1ccccn1)Nc1cccc(Cl)c1	12.9*	9.1%	-13.8%	26.2	2.9%	.
COc1ccccc1N(C)S(=O)(=O)c1ccc(C(=O)Nc2nc(C)c(C(C)=O)s2)cc1	.	11.7µM*	.	.	?	.
O=C1C=CC(=O)N1c1ccc(OC(F)F)cc1	-3.1	5.4%	-5.4%	-14.1	9.28µM*	-30.1%
CCc1nnc(NS(=O)(=O)c2ccc(N/C=C/C(=O)c3ccc(C)cc3)cc2)s1	39.1*	20.5%	8.5%	93.5*	-11.0%	1.2%
OCCN1CCN(C(=S)NCCc2ccccc2)CC1	18.5*	56.6%	10.8%	70.6*	57.0%	-1.2%
O=C(N/N=C/c1cc(Cl)c(O)c(Cl)c1)c1cc2c(ccc3ccccc32)o1	36.9*	11.7µM*	-13.4%	158.4	?	-11.9%
CCc1cc(C(=O)N2CCCC(C(=O)c3cccc(OC(C)C)c3)C2)n(C)n1 (stereo not given)	-2.3	8.6%	0.7%	17.9	?	2.7%
CCCCCCn1c(C(C)NC(=O)c2ccco2)nc2ccccc21 (stereo not given)	11.5*	?	1.5%	4.9	?	-81.7%
Brc1c(Br)c(Br)c2n[nH]nc2c1Br	.	.	10.7%	.	.	-33.3%
O=S(=O)(c1cccs1)N1CCC(CO)(Cc2ccc(Cl)cc2)CC1	1.1	25.2%	-1.2%	-1.4	0.738µM*	-3.4%
O=c1[nH]c(=S)[nH]c(O)c1N=Nc1ccc(SC(F)F)cc1	32.8*	0.2%	-1.8%	25.2	1.9%	1.6%
O=C(CCCN1C(=O)/C(=C/c2cccs2)SC1=S)NNC(=O)c1ccccc1O	-0.7	8.8%	1.9%	-10.3	3.29µM*	8.2%
Cc1ccc(NC(=O)NCc2cccnc2)cc1	19.0*	32.4%	.	22.0	-5.7%	6.4%
O=C(COC(=O)c1ccccc1)Nc1cccc(S(=O)(=O)N2CCCCC2)c1	.	?	.	.	10.0%	.
C=CCOc1cccc(/C=N/NC(=O)CN(c2cc(Cl)ccc2OC)S(=O)(=O)c2ccc(C)c([N+](=O)[O-])c2)c1	-2.1	?	-2.0%	-4.2	1.17µM*	27.0%
COc1cccc(/C=C/C(=O)OCC(=O)Nc2cccc(S(=O)(=O)N3CCCCC3)c2)c1OC	12.6	14.3%	-5.4%	61.4*	16.0%	12.1%
